Experimental data as given in PubChem BioAssay AID743060 (The Scripps Research Institute Molecular Screening Center, 2013).
“And” between values parts separate entries of the source, which are not always exact repeats. Equal values may be shown once.

Assay: inhibitors of T. brucei MetRS aminoacylation, late-stage follow-up, biochemical, radioactivity, round 1 (AID 743060)
Settings: purified enzyme, radiolabel aminoacylation, scintillation, 2 h; at 1 µM; stronger effect = higher value

In order of rising inhibition:
1. CCN(C(=O)Cn1cc(C(=O)C(=O)N2CCOCC2)c2ccccc21)c1ccccc1  -19.2%
2. COc1ccc(NC(=O)C2CC(=O)n3c(nc4ccccc43)N2)cc1 (stereo not given)  -18.5%
3. CC(=O)N(CCc1ccccc1)C1CC(=O)N(c2ccc(Cl)cc2)C1=O (stereo not given)  -16.2%
4. Cc1ccc(C(=O)NCCc2nc3ccccc3[nH]2)cc1C  -10.8%
5. Cc1cccc2[nH]c(CCN(C)C(=O)c3cccc(C4CCNC4)c3)nc12 (stereo not given)  -7.8%
6. O=C1CC(NCCc2ccccc2)C(=O)N1c1ccc(Br)cc1 (stereo not given)  -6.51%
7. CCN(CCc1nc2ccc(C)cc2[nH]1)C(=O)c1ccc2ncccc2c1  -4.55%
8. O=C(NCc1nc2ccccc2[nH]1)C1=C[C@H](C2CC2)C[C@H](OCc2ccc(CO)cc2)O1  -3.3%
9. Cc1cccc2[nH]c(C3CCCN(C(=O)c4cccc5cccnc45)C3)nc12 (stereo not given)  -3.03%
10. O=C(CN1CCSC1=NCc1ccccc1)c1ccc(Cl)c(Cl)c1  -1.95%
11. CCc1ccc2c(c1)c1nnc(SCC(=O)Nc3ccc4c(c3)OCO4)nc1n2C  -1.63%
12. COCCc1nc2ccc(C(=O)NCCc3nc4ccc(OC)cc4[nH]3)cc2o1  -1.44%
13. Cc1ccc(NC(=O)CN(C)C(=O)CCSc2ccc(F)cc2)cc1  -1.05%
14. O=C(NCCc1nc2ccccc2[nH]1)c1c(F)cccc1F  2.62%
15. Cc1cccc(NC(=O)C2CC(=O)n3c(nc4ccccc43)N2)c1 (stereo not given)  3%
16. CCCCn1c(CCNC(=O)c2ccc(F)cc2)nc2ccccc21  4.87%
17. O=C(NCc1nc2ccccc2[nH]1)C1=C[C@H](c2ccc3c(c2)OCO3)C[C@H](OCCCCO)O1  5.68%
18. CCO[C@@H]1OC(C(=O)NCc2nc3ccccc3[nH]2)=C[C@H](c2ccc(Br)cc2)[C@H]1CCCO  6.72%
19. O=C(NNC(=O)c1ccc(-n2cncn2)c([N+](=O)[O-])c1)c1ccc(Cl)cc1  7.36%
20. O=C(NCc1nc2ccccc2[nH]1)C1=C[C@@H](c2csc3ccccc23)C[C@@H](OCCCCO)O1  20.6%
21. Brc1cnc2nc(SCc3nc4ccccc4[nH]3)[nH]c2c1  23.7%
22. O=C(CC(=O)Nc1cccc(Cl)c1)NN=Cc1ccccc1  28.2%
23. Cc1ccc(C(=O)NCCc2nc3ccccc3[nH]2)cc1[N+](=O)[O-]  35.7%
24. CN(CC(=O)Nc1ccc(Cl)cc1)C(=O)c1ccc(-n2cncn2)c([N+](=O)[O-])c1  38%
25. O=C(Cn1cnc2ccccc21)Nc1cccc([N+](=O)[O-])c1  44.9%
26. O=C(Cn1cc(C(=O)c2ccco2)c2ccccc21)Nc1cccc(C(F)(F)F)c1  45.2%
27. O=C(NCc1nc2ccccc2[nH]1)C1=C[C@H](c2ccc(Br)cc2)C[C@H](OCCCCO)O1  51.6%
28. CN1CC(=O)N2C(c3cccc([N+](=O)[O-])c3)c3[nH]c4ccccc4c3C[C@H]2C1=O (stereo not given in full)  57.7%
29. O=C(NNC(=O)c1cc(-c2ccc(Cl)c(Cl)c2)nc2ccccc12)Nc1ccccc1  59.7%
30. CCCCCCCCCC1NC(C(=O)O)Cc2c1[nH]c1ccccc21 (stereo not given)  64.7%
31. Cc1ccc(CNC(=O)CSc2nnc3c(n2)[nH]c2ccc(C)cc23)cc1  76.3%
32. Oc1c(Cl)cc(Cl)cc1CNc1nc2ccccc2[nH]1  88.3%
33. CN(Cc1cc(Cl)cc(Cl)c1)[C@H]1C[C@H]2c3[nH]c4ccccc4c3CCN2C(=O)[C@H]1CO  95.1%
34. CCN(CC)C(=O)C(=O)c1cn(CC(=O)Nc2cccc(C(F)(F)F)c2)c2ccccc12  95.4%

For `O=C(Nc1ccc(F)c(Cl)c1)C1CC(=O)n2c(nc3ccccc32)N1` (stereo not given), the inhibition was 44.9% and 55.3%.
